Data on 39 compounds can be found in PubChem BioAssay (NCI).

Compounds without any hit were thinned out: in the full panel of roughly 83,000, 20% have a hit.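 Treatment: one concentration, 48 hours, 96-well format. Scoring: percent growth, with anything below 10 considered active.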 Activity calls are given as the source filed them.

One assay deals with MCF7 breast. Description: NCI-60 one-dose screen, 48 h (100 = growth as untreated, 0 = no growth, -100 = all killed). The note with it: 10 µM.
Regarding `CC(=O)c1ccc(Nc2nc(NCCO)nc(Nc3ccc(Cl)cc3)n2)cc1`, the growth is 69.1% (inactive).
In the case of `Cc1ccc(C2CC(c3ccc(Nc4nc(NCCO)nc(Nc5ccc(Cl)cc5)n4)cc3)=NN2c2cc(Cl)cc(Cl)c2)cc1` (stereo not drawn), the growth was 88.2% (inactive).
Take `CCCCN1CCN(c2ccc3nc(-c4ccc5nc(-c6ccc(OC)c(OC)c6)[nH]c5c4)[nH]c3c2)CC1`: the growth was -67.2% (active).
With `Cc1cccc(NC(=O)c2sc3nc4c(cc3c2N)CCCC4)c1C`, the growth is 17.1% (inactive).
As for `CCOC(=O)c1cc2c(n1Cc1cc(OC)c(OC)c(OC)c1)-c1oncc1CCC2`, the growth was 7.45% (active).
Still for that read-out and setting: as for `Clc1ccc(Oc2ccc(Nc3ncnc4onc(-c5ccccc5)c34)cc2)c(Cl)c1`, the figure is 80.6% (inactive); as for `O=C(Nc1ccc(C23CC4CC(CC(c5ccccc5)(C4)C2)C3)cc1)c1cccs1`, 67.3% (inactive); as for `COc1cc(C(=O)Nc2ccc(-c3nc4ccccc4[nH]3)cc2)cc(OC)c1OC`, 11.6% (inactive).
Regarding `CCOC(=O)C1(C(=O)OCC)N=C(c2ccccc2)C=C1c1ccccc1`, the growth is 79.5% (inactive).
As for `CC1=C(CC(=O)c2cccc([N+](=O)[O-])c2)C(=O)c2ccccc2C1=O`, the growth was 7.59% (active).
With `O=c1cc(NC2CCN(CCCc3ccccc3)CC2)c2cc(Cl)ccc2o1`, the growth is 3.46% (active).
As to `O=S(=O)(Nc1ncccn1)c1ccc(NC2Nc3nc4ccccc4nc3S2)cc1` (stereo not drawn), the growth was 98.8% (inactive).
With `COc1ccc(-c2cc(=O)c3c(OC)c4ccoc4c(/C=C/C=O)c3o2)cc1`, the growth was 17.3% (inactive).
On to `COc1cccc2cc(N(C)c3nc(C)nc4ccsc34)ccc12`, for which the growth is 16.9% (inactive).
As to `CC[C@@H](C)[C@H](NC(=O)Cn1cc(CNC(=O)[C@@H](NC(=O)OCc2ccccc2)C(C)C)nn1)C(=O)O`, the growth was 100% (inactive).
As for `COc1cc(/C=C/C(=O)c2ccc(Nc3nc(NCCO)nc(N4CCOCC4)n3)cc2)cc(OC)c1OC`, the growth is 3.22% (active).
With `Cc1ccccc1CNC(=O)C1CN(c2ccc(Cl)cc2)N(c2ccc(Cl)cc2)C1=O` (stereo not drawn), the growth is 74.1% (inactive).
Regarding `COc1ccc(Cn2c(Br)c3c(c2-c2cc(OC)c(OC)c(OC)c2)CCc2sc(NC(C)=O)nc2-3)cc1`, the growth is 16.3% (inactive).
The same measure, in the same setting: with `CC(C)(C)c1ccc(C2CC(=O)C3=C(C2)Nc2ccccc2N(C(=O)c2ccccc2Cl)C3c2ccc(F)cc2)cc1` (stereo not drawn) the figure was -33.3% (active); with `CCOC(=O)c1ccc(N=Cc2sc(=O)[nH]c2O)cc1`, 92% (inactive).
With `COC(=O)/C(CCC=C(C)C)=C1\[C@@H](OC(C)=O)C[C@@]2(C)[C@H]1C[C@@H](O)[C@H]1[C@@]3(C)CC[C@H](NCc4ccccc4)[C@@H](C)[C@@H]3CC[C@@]12C`, the growth is 49.5% (inactive).
On to `Cc1cccc2c(=O)c3c(sc12)c(NCCCNCCO)nc1ccccc13`, for which the growth was -61% (active).
Consider `C[C@@H](C(=O)NCCCC#Cc1cnc(Nc2ccc(C#N)cc2)nc1NC1CC1)N(C)C(=O)/C=C/CN(C)C`, for which the growth was 17.3% (inactive).
The same measure, in the same setting: with `COc1ccc(/C=c2\sc3n(c2=O)NC2C(N=3)N(C)C(=O)N2C)cc1` (stereo not drawn) the figure was 94.5% (inactive).
For `Cn1cc([C@@H]2Nc3ccc4[nH]ncc4c3[C@H]3[C@H]4CCC(C4)[C@H]32)c(C(F)(F)F)n1`, the growth was 25% (inactive).
Take `COc1cc2cc3c(=O)n4c(cc5cc(OC)ncc54)c(=O)n3c2cn1`: the growth was 95.4% (inactive).
On the same count and under the same terms, with `COc1ccccc1C(=O)/C=C/c1ccccc1` the figure was 28.6% (inactive); with `CCCc1c(C)c2sc(=O)[nH]c2[nH]c1=O`, 97.6% (inactive); with `Clc1ccc(Nc2scc3[n+]2CCC3)cc1`, 89.6% (inactive).
Consider `CNCCNc1nc2ccccc2c2c(=O)c3cc(F)ccc3sc12`, for which the growth was -44.5% (active).
Take `O=C(Nc1ccc(Cl)cc1)c1cc2ccccc2cc1OP(=O)(O)O`: the growth was 54% (inactive).
For `COc1cc(C=C2C(=O)N(C)C(=O)N(C)C2=O)cc(CN2CCCCC2)c1O`, the growth was 92.5% (inactive).
As for `O=C(Nc1ncc(Cc2cccc(C(F)(F)F)c2)s1)C1COc2ccccc2O1` (stereo not drawn), the growth is 81.8% (inactive).
In the case of `Cc1c(-c2noc(-c3ccc([N+](=O)[O-])cc3)n2)no[n+]1[O-]`, the growth was 55.2% (inactive).
For the compound `O=C(N/N=C/c1ccccc1Cl)C(=O)Nc1cccc(C(F)(F)F)c1`, the growth is 97.3% (inactive).
As for `O=C(NC1CCN(Cc2ccccc2)CC1)c1cc2nc(-c3ccc(Cl)s3)cc(C(F)(F)F)n2n1`, the growth is -68.2% (active).
As to `COc1cccc(-c2nn(C)c3sc(C(=O)NCCN4CCN(c5ccccc5F)CC4)cc23)c1`, the growth is 15.1% (inactive).
For the compound `COc1ccc(C(=O)C2CC2c2ccc(Cl)cc2)cc1` (stereo not drawn), the growth was 103% (inactive).
Still for that read-out and setting: as for `Nc1ccc(C2c3ccccc3Oc3ccccc32)cc1`, the figure is 104% (inactive).

The next assay concerns HCT-116 colon. The assay is described as above. The note with it: 10 µM unless noted.
On to `CC(=O)c1ccc(Nc2nc(NCCO)nc(Nc3ccc(Cl)cc3)n2)cc1`, for which the growth was 98.4% (inactive).
As to `Cc1ccc(C2CC(c3ccc(Nc4nc(NCCO)nc(Nc5ccc(Cl)cc5)n4)cc3)=NN2c2cc(Cl)cc(Cl)c2)cc1` (stereo not drawn), the growth was 103% (inactive).
On to `CCCCN1CCN(c2ccc3nc(-c4ccc5nc(-c6ccc(OC)c(OC)c6)[nH]c5c4)[nH]c3c2)CC1`, for which the growth was -80.2% (active).
With `Cc1cccc(NC(=O)c2sc3nc4c(cc3c2N)CCCC4)c1C`, the growth is 14.8% (inactive).
As to `CCOC(=O)c1cc2c(n1Cc1cc(OC)c(OC)c(OC)c1)-c1oncc1CCC2`, the growth was 8.98% (active).
Take `Clc1ccc(Oc2ccc(Nc3ncnc4onc(-c5ccccc5)c34)cc2)c(Cl)c1`: the growth was 85.4% (inactive).
Still for that read-out and setting: with `O=C(Nc1ccc(C23CC4CC(CC(c5ccccc5)(C4)C2)C3)cc1)c1cccs1` the figure was 60.4% (inactive); with `COc1cc(C(=O)Nc2ccc(-c3nc4ccccc4[nH]3)cc2)cc(OC)c1OC`, 24.1% (inactive).
The same measure, in the same setting: as for `CCOC(=O)C1(C(=O)OCC)N=C(c2ccccc2)C=C1c1ccccc1`, the figure is 78.4% (inactive); as for `CC1=C(CC(=O)c2cccc([N+](=O)[O-])c2)C(=O)c2ccccc2C1=O`, 9.03% (active); as for `O=c1cc(NC2CCN(CCCc3ccccc3)CC2)c2cc(Cl)ccc2o1`, 8.12% (active).
For the compound `O=S(=O)(Nc1ncccn1)c1ccc(NC2Nc3nc4ccccc4nc3S2)cc1` (stereo not drawn), the growth is 101% (inactive).
As for `COc1ccc(-c2cc(=O)c3c(OC)c4ccoc4c(/C=C/C=O)c3o2)cc1`, the growth is -73% (active).
As for `COc1cccc2cc(N(C)c3nc(C)nc4ccsc34)ccc12`, the growth was -0.926% (active).
For the compound `CC[C@@H](C)[C@H](NC(=O)Cn1cc(CNC(=O)[C@@H](NC(=O)OCc2ccccc2)C(C)C)nn1)C(=O)O`, the growth is 107% (inactive).
For the compound `COc1cc(/C=C/C(=O)c2ccc(Nc3nc(NCCO)nc(N4CCOCC4)n3)cc2)cc(OC)c1OC`, the growth is 9.47% (active).
With `Cc1ccccc1CNC(=O)C1CN(c2ccc(Cl)cc2)N(c2ccc(Cl)cc2)C1=O` (stereo not drawn), the growth is 83.8% (inactive).
For `COc1ccc(Cn2c(Br)c3c(c2-c2cc(OC)c(OC)c(OC)c2)CCc2sc(NC(C)=O)nc2-3)cc1`, the growth is 40.7% (inactive).
Take `CC(C)(C)c1ccc(C2CC(=O)C3=C(C2)Nc2ccccc2N(C(=O)c2ccccc2Cl)C3c2ccc(F)cc2)cc1` (stereo not drawn): the growth is 7.97% (active).
The same measure, in the same setting: as for `CCOC(=O)c1ccc(N=Cc2sc(=O)[nH]c2O)cc1`, the figure is 107% (inactive); as for `COC(=O)/C(CCC=C(C)C)=C1\[C@@H](OC(C)=O)C[C@@]2(C)[C@H]1C[C@@H](O)[C@H]1[C@@]3(C)CC[C@H](NCc4ccccc4)[C@@H](C)[C@@H]3CC[C@@]12C`, 20.2% (inactive).
For `Cc1cccc2c(=O)c3c(sc12)c(NCCCNCCO)nc1ccccc13`, the growth was -30.3% (active).
With `C[C@@H](C(=O)NCCCC#Cc1cnc(Nc2ccc(C#N)cc2)nc1NC1CC1)N(C)C(=O)/C=C/CN(C)C`, the growth is 27.7% (inactive).
As to `COc1ccc(/C=c2\sc3n(c2=O)NC2C(N=3)N(C)C(=O)N2C)cc1` (stereo not drawn), the growth was 100% (inactive).
The same measure, in the same setting: as for `Cn1cc([C@@H]2Nc3ccc4[nH]ncc4c3[C@H]3[C@H]4CCC(C4)[C@H]32)c(C(F)(F)F)n1`, the figure is 27.6% (inactive); as for `COc1cc2cc3c(=O)n4c(cc5cc(OC)ncc54)c(=O)n3c2cn1`, 100% (inactive); as for `COc1ccccc1C(=O)/C=C/c1ccccc1`, 37% (inactive).
`CCCc1c(C)c2sc(=O)[nH]c2[nH]c1=O`: the growth was 106% (inactive).
As to `Clc1ccc(Nc2scc3[n+]2CCC3)cc1`, the growth is 96.2% (inactive).
Take `CNCCNc1nc2ccccc2c2c(=O)c3cc(F)ccc3sc12`: the growth was 0.271% (active).
As to `O=C(Nc1ccc(Cl)cc1)c1cc2ccccc2cc1OP(=O)(O)O`, the growth is 10.8% (inactive).
On to `COc1cc(C=C2C(=O)N(C)C(=O)N(C)C2=O)cc(CN2CCCCC2)c1O`, for which the growth is 100% (inactive).
`O=C(Nc1ncc(Cc2cccc(C(F)(F)F)c2)s1)C1COc2ccccc2O1` (stereo not drawn): the growth is 83.3% (inactive).
On to `Cc1c(-c2noc(-c3ccc([N+](=O)[O-])cc3)n2)no[n+]1[O-]`, for which the growth is 87.5% (inactive).
For the compound `O=C(N/N=C/c1ccccc1Cl)C(=O)Nc1cccc(C(F)(F)F)c1`, the growth was 92.1% (inactive).
On to `O=C(NC1CCN(Cc2ccccc2)CC1)c1cc2nc(-c3ccc(Cl)s3)cc(C(F)(F)F)n2n1`, for which the growth was 28% (inactive).
As for `COc1cccc(-c2nn(C)c3sc(C(=O)NCCN4CCN(c5ccccc5F)CC4)cc23)c1`, the growth is 33.5% (inactive).
Turning to `COc1ccc(C(=O)C2CC2c2ccc(Cl)cc2)cc1` (stereo not drawn), the growth is 77.1% (inactive).
`Nc1ccc(C2c3ccccc3Oc3ccccc32)cc1`: the growth was 97.8% (inactive).
